Experimental findings from PubChem BioAssay (NCATS) are described below.

Assay [1] can be described thus: Cell Viability - NIH 3T3 (AID 541).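 Further: plate controls were DMSO alone for no effect and tamoxifen positive control for full effect; nearly all actives have a fitted effect of over 25% in size.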 Conditions: NIH 3T3 cell viability, qHTS; activity change, negative = cytotoxicity: at 92.2 µM (top of the series). In outline:
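NIH 3T3 mouse embryo fibroblasts (1000 cells/well) were plated in complete medium and treated with compound for 40 hr at 37 °C. Viability was read as intracellular ATP by CellTiter-Glo luminescence; AC50 values came from Hill-equation fits of concentration-response data.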
Background: Quantitative high-throughput screening tests each substance at several concentrations.

A short description of assay [2]: Cell Viability - H-4-II-E (AID 543). Further: on the % scale 0 is the no-effect control and ±100 the full control effect; nearly all actives have a fitted effect of over 35% in size. An outline of the steps:
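Rat hepatoma H-4-II-E cells (1500/well) were plated, incubated 5 hr at 37 °C, then exposed to compounds for 40 hr at 37 °C. Cellular ATP was read by CellTiter-Glo luminescence; AC50 came from Hill-equation fits of concentration-response data.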

The nature of assay [3]: MultiTox-Fluor Cytotoxicity Assay - LYMP1-001 - Live Cells (AID 947).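 Further: 0% = DMSO only and full inhibition = tetraoctylammonium bromide control.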
A short description of assay [4]: Cell Viability - LYMP2-014 (AID 983).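 Further: plate controls were DMSO only for no effect and 92 µM tetraoctylammonium bromide for full effect; nearly all actives have a fitted effect of over 50% in size.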 An outline of the steps:
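Human lymphoblastoid cells (2500/well) were pre-incubated 5 hr at 37 C, then exposed to compounds in complete medium for 24 hr at 37 C. Intracellular ATP was read by CellTiter-Glo luminescence after 30 min at room temperature; AC50 from Hill fits.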

The nature of assay [5]: Cell Viability - LYMP2-018 (AID 985).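 Further: compound exposure lasted 24 hr at 37 °C; plate controls were DMSO only for no effect and tetraoctylammonium bromide at 92 µM for full effect; nearly all actives have a fitted effect of over 50% in size.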 An outline of the steps: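 Human lymphoblastoid cells (2500/well) were pre-incubated 5 hr at 37 C, then exposed to compounds for 24 hr at 37 C in complete medium. Viability was read as intracellular ATP by CellTiter-Glo luminescence; AC50 values came from Hill-equation fits.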
For assay [6], the target named is Glucocorticoid receptor (Homo sapiens) (UniProt P04150). The assay can be described thus: qHTS assay for small molecule agonists of glucocorticoid receptor signaling (AID 588532; active means well fitted curve in the direction sought with a large enough effect in the signal ratio, with a control signal flat; the % refers to the signal ratio;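 further: 100% = dexamethasone at 0.1 µM and 0% = DMSO only wells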). The following applies: HeLa MMTV-bla, beta-lactamase ratio, agonist, 18 h; stronger effect = higher value; percent of dexamethasone control, DMSO zero. In outline: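 Using MMTV-bla HeLa cells in medium with 1% stripped FBS and 25 mM HEPES, compounds were titrated and incubated overnight-length (18 h). Beta-lactamase cleavage of CCF4 was quantified by dual-emission fluorescence.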
Chain of Glucocorticoid receptor (Homo sapiens) (P04150 whole entry, looked up): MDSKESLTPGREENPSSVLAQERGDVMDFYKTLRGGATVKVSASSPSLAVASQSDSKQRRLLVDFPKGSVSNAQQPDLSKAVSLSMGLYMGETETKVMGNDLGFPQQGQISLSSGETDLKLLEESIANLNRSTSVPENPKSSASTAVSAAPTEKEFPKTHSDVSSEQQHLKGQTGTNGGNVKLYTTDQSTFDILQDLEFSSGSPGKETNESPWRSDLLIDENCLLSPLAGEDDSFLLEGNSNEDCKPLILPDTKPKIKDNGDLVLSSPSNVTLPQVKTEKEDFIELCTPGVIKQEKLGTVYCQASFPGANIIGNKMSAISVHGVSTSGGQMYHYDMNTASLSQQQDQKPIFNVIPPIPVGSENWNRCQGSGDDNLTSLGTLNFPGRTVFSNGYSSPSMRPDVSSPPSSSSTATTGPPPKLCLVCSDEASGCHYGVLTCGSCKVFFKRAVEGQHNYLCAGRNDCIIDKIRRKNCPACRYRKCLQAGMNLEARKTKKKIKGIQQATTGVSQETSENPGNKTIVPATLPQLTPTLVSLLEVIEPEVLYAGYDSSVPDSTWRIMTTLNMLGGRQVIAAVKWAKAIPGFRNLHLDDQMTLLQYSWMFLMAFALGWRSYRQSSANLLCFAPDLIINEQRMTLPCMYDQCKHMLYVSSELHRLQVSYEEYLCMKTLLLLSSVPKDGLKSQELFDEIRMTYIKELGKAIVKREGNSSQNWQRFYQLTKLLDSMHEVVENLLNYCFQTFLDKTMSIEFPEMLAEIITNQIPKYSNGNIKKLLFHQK

Assay [7] shares this target. In words: qHTS assay for small molecule antagonists of glucocorticoid receptor signaling (AID 588533; active means well fitted inhibition curve with a large enough effect in the signal ratio, with a control signal flat, not every such curve was filed as active; the % refers to the signal ratio;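 further: cells stimulated with 2 nM dexamethasone as agonist; on the % scale 0 is the no-effect control and ±100 the full control effect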). An outline of the steps:
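Antagonist-mode qHTS: compound titrations added to GRE-bla HeLa cells, then dexamethasone 2 nM final; 18 h, 37 C. CCF4 FRET fluorescence normalized to dexamethasone and DMSO; IC50 from Hill fit.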

Assay [8] can be described thus: qHTS assay for small molecule agonists of the antioxidant response element (ARE) signaling pathway (AID 651741; active means well fitted activation curve with a large enough effect in the signal ratio; the % refers to the signal ratio; further: potency means the concentration at half of the fitted maximal effect; on activation: % of control where 0% means no effect). In outline:
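Seeding 2,000 ARE-bla HepG2 cells per well preceded a 5 h incubation at 37 C/5% CO2 and a 16 h compound exposure at 37 C. Beta-lactamase reporter activity was then quantified by fluorescence after 2 h with LiveBLAzer B/G FRET substrate.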

A short description of assay [9]: qHTS assay for small molecule disruptors of the mitochondrial membrane potential - 5 hr assay (AID 651755; calls by dose curve; further: on the % scale 0 is the no-effect control and ±100 the full control effect; nearly all actives have a fitted effect of over 40% in size). An outline of the steps:
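HepG2, 2,000 cells/well, overnight attach; cpd or DMSO 5 hr, 37C/5% CO2; Mito-MPS 30 min 37C; fluor 490/535 + 540/590 nm.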

Assay [10] deals with Estrogen receptor (Homo sapiens) (UniProt P03372). In words: qHTS assay for small molecule antagonists of estrogen receptor alpha signaling (AID 588513; active means well fitted curve in the direction sought with a large enough effect in the signal ratio, with a control signal flat, not every such curve was filed as active; the % refers to the signal ratio; further: on the % scale 0 is the no-effect control and ±100 the full control effect). An outline of the steps:
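ER-alpha-UAS-bla GripTite HEK 293 cells in medium with 2% charcoal/dextran-treated FBS were preincubated 4 h at 37 C, dosed with compound (1:2 titration), stimulated with 0.5nM 17-beta-estradiol for 18 h, then read by CCF4 beta-lactamase fluorescence.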

The target is the same in assay [11]. In words: qHTS assay for small molecule agonists of estrogen receptor alpha signaling (AID 588514; calls by dose curve;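 further: 0% = vehicle only and 100% = reference agonist; nearly all actives have a fitted effect of over 70% in size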). In outline:
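ER-alpha-UAS-bla GripTite HEK 293 cells in medium with 2% charcoal/dextran-treated FBS were treated with compound titrations at 37 C for 18 hrs; beta-lactamase reporter read by CCF4 fluorescence after 2 hrs at RT.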

Assay [12] deals with Peroxisome proliferator-activated receptor delta (Homo sapiens) (UniProt Q03181). In words: qHTS assay for small molecule agonists of peroxisome proliferator-activated receptor delta signaling (AID 588534; calls by dose curve;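 further: 0% = DMSO basal wells and 100% = positive control agonist at 10 µM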). In outline: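 Cell-based beta-lactamase reporter assay run in agonist mode: cells seeded and incubated 5 hrs at 37 C, compounds added and incubated 18 hrs at 37 C. CCF4 dye fluorescence read after 2 hrs at RT; EC50 and efficacy from Hill fits.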
Chain of Peroxisome proliferator-activated receptor delta (Homo sapiens) (Q03181 whole entry, looked up): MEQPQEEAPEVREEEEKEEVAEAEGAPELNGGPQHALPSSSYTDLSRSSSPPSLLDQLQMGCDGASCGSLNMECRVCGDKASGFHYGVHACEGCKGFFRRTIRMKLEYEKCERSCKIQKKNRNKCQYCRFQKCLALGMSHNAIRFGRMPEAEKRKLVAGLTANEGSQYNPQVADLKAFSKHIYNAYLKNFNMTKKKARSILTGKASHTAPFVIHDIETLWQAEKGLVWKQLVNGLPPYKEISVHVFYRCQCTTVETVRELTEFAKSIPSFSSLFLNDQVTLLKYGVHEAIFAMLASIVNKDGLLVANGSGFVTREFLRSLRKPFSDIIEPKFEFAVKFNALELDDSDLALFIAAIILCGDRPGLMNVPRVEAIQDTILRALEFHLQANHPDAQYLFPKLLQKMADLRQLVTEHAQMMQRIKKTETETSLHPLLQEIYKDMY

Assay [13] is described as follows: qHTS assay for small molecule antagonists of peroxisome proliferator-activated receptor delta signaling (AID 588535; active means well fitted inhibition curve with a large enough effect in the signal ratio, with a control signal flat, not every such curve was filed as active; the % refers to the signal ratio;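 on max response: cells co-treated with a PPAR-delta agonist as stimulator during compound exposure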). The following applies: HEK293T PPARd-UAS-bla, beta-lactamase FRET ratio, 18 h; 460 nm channel. An outline of the steps:
(§1)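 Cell-based beta-lactamase assay in antagonist mode: 4000 HEK293T PPAR-delta-UAS-bla cells per well, 5 hr preincubation then 18 hr compound incubation at 37 C. IC50 obtained by Hill equation fitting.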

Assay [14] has as its target Peroxisome proliferator-activated receptor delta (Homo sapiens) (UniProt Q03181). The description is as above. In outline:
as §1

Assay [15] concerns the target Peroxisome proliferator-activated receptor gamma (Homo sapiens) (UniProt P37231). The assay can be described thus: qHTS assay for small molecule agonists of peroxisome proliferator-activated receptor gamma signaling (AID 588536; active means well fitted curve in the direction sought with a large enough effect in the signal ratio, with a control signal flat, not every such curve was filed as active; the % refers to the signal ratio;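 further: 0% = DMSO basal wells and 100% = rosiglitazone at 2 µM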). An outline of the steps: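 HEK293 UAS-bla reporter line, 1% charcoal/dextran FBS; titration, 16 h, 37 C; CCF4 loading 2 h RT; fluorescence 460/530 nm. Normalized to rosiglitazone 2 uM = 100%, DMSO = 0%.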

The target is the same in assay [16]. In words: qHTS assay for small molecule antagonists of peroxisome proliferator-activated receptor gamma signaling (AID 588537; active means well fitted inhibition curve with a large enough effect in the signal ratio, with a control signal flat, not every such curve was filed as active; the % refers to the signal ratio;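 further: reporter cells co-stimulated with 50 nM rosiglitazone agonist during compound treatment; % of control where 0% means no effect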). An outline of the steps: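 Inhibitors of agonist-stimulated UAS-bla reporter activity were sought in HEK293 cells; rosiglitazone (50 nM) defined full signal and DMSO baseline. Curves fitted to Hill model gave IC50 and efficacy.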
The target in assay [17] is Voltage-gated inwardly rectifying potassium channel KCNH2 (Homo sapiens) (UniProt Q12809). The assay can be described thus: qHTS Assay for Small Molecule Inhibitors of the Human hERG Channel Activity (AID 588834).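 Further: lower thallium flux fluorescence means stronger hERG block; nearly all actives have a fitted effect of over 50% in size.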 Further: potency means the concentration at half of the fitted maximal effect. In outline:
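U2OS cells transduced with hERG via BacMam (MOI ~100), plated 2000/well, loaded with FluxOR thallium dye, compound ~10 min, then stimulation buffer; fluorescence decrease read kinetically; AC50 from Hill fits.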

Assay [18] is described as follows: qHTS assay for small molecule activators of the nuclear factor-kappa B (NF-kB) signaling pathway (AID 651749; active means well fitted activation curve with a large enough effect in the signal ratio; the % refers to the signal ratio; further: % of control where 0% means no effect). Conditions: NF-kB-bla ME-180 cells, beta-lactamase FRET ratio, 16 h; stronger effect = higher value. An outline of the steps:
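Stably transfected ME-180 line; NF-kB response element upstream of beta-lactamase. Treatment: compound or DMSO, 16 hr. Detection: fluorescent FRET substrate.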

Assay [19] in a line: qHTS assay for environmental chemicals that activate the Aryl hydrocarbon Receptor (AhR) signaling pathway (AID 651777). Further: % of control where 0% means no effect; nearly all actives have a fitted effect of over 15% in size. The following applies: 1A2-DRE human hepatoma cells, luciferase, 24 h; activation: stronger effect = higher value. An outline of the steps:
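Measured luciferase activity, read 30 min after One-Glo addition at room temperature, from human hepatoma cells bearing a dioxin response element–CYP1A2 promoter reporter and exposed to compound for 24 hr at 37 C.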

The nature of assay [20]: Cell Viability - LYMP2-024 (AID 988).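 Further: plate controls were DMSO only for no effect and 92 µM tetraoctylammonium bromide for full effect; nearly all actives have a fitted effect of over 60% in size.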 In outline:
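Human lymphoblastoid cells (2500/well) in complete medium were preincubated 5 hr at 37 C, then exposed to compounds for 24 hr at 37 C. Intracellular ATP was read by CellTiter-Glo luminescence; AC50 from Hill-equation fits of concentration-response data.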

Values joined by “and” are separate entries in the source; they are usually repeats but may differ in a detail not shown here. Equal values may be shown once. Inconclusive results are not listed. Active and inactive are the calls of the source. Unless noted, the call rests on the fitted dose curve; in most records, active means well fitted curve in the direction sought with a large enough effect; inconclusive means small, poorly fitted or top-dose-only effect, or another doubt; inactive means no such curve, though single readings can be large; an effect the other way counts as inactive or inconclusive.

Chain of Estrogen receptor (Homo sapiens) (P03372 whole entry, looked up): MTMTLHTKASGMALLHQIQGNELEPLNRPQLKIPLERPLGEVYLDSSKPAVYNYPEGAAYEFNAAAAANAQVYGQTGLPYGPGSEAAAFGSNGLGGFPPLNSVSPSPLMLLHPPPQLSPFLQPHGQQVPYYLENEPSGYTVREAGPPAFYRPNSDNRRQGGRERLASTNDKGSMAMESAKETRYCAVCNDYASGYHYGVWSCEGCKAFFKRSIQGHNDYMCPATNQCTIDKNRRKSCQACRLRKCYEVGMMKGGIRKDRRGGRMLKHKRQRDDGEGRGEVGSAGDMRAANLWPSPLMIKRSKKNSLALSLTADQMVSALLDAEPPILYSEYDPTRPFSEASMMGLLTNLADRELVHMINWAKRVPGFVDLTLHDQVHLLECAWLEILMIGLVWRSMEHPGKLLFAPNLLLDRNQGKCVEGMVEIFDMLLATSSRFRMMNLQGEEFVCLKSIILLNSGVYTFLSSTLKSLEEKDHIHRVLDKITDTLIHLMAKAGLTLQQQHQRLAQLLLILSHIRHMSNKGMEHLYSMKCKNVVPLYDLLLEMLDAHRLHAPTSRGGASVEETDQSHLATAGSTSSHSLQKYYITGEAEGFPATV
Chain of Peroxisome proliferator-activated receptor gamma (Homo sapiens) (P37231 whole entry, looked up): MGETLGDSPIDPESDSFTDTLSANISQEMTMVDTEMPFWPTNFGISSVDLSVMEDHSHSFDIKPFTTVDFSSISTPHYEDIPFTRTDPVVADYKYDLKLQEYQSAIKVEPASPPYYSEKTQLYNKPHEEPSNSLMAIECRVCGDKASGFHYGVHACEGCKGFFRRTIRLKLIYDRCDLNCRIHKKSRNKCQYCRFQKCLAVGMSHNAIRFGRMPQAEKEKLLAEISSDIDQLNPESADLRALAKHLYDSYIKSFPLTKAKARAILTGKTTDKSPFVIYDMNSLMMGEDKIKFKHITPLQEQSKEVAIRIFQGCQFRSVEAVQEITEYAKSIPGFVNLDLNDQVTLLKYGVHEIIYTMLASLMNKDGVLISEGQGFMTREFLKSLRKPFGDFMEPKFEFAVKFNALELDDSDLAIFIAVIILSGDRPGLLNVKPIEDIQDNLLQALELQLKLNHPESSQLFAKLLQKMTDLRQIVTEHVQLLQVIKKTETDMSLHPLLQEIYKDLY
Chain of Voltage-gated inwardly rectifying potassium channel KCNH2 (Homo sapiens) (Q12809 whole entry, looked up): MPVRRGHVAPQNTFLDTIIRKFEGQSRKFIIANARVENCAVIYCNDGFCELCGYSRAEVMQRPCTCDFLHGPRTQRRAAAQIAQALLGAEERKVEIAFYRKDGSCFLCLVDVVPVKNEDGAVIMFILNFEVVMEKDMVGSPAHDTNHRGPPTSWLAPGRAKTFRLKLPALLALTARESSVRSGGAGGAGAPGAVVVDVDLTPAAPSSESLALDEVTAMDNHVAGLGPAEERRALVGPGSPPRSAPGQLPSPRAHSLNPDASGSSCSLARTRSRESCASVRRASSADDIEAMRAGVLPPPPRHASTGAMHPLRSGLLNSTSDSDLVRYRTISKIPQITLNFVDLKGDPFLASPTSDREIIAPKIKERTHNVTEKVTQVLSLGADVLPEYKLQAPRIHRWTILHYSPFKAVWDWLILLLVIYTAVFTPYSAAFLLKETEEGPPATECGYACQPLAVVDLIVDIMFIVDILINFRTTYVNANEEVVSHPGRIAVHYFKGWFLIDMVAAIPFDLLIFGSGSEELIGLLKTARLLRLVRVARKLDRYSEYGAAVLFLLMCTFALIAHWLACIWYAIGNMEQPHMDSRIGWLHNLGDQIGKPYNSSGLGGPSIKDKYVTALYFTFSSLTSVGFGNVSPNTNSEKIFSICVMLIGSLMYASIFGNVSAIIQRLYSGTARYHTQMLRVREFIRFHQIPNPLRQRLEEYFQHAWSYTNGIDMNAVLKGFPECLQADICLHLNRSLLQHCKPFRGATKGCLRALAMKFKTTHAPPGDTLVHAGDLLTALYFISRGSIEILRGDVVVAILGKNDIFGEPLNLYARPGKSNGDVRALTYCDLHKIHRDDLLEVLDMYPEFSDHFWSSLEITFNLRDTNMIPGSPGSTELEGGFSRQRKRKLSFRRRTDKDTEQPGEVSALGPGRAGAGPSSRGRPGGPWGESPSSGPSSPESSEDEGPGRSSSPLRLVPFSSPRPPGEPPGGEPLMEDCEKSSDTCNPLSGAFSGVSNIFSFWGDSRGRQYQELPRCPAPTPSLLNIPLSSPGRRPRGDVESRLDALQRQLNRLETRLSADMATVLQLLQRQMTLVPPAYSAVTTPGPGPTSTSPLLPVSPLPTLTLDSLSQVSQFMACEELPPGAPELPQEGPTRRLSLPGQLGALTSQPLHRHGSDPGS

Consider `CN(C)c1ccccc1`, for which the Potency result in assay [1], in assay [2], in assay [4], in [5], in assay [8] and in [9] was “inactive” each time. Further, the call in [3] and in assay [7] was inactive. The activation in [6] is -11% (inactive).

As for `CC(C#N)CCC#N` (configuration not stated), the Potency result in assay [1], in assay [2], in assay [5], in [10], in [11] and in assay [16] was “inactive” throughout. Also, the Potency result in assay [17] and in [8] was “inactive” each time. The molecule was classed as inactive in [3], in assay [7], in assay [12], in [14] and in assay [15]. Moreover, the activation in [6] was 5.21% (inactive); in [18], 0.705% (inactive); in assay [19], -0.458% (inactive). Also, in [13], the max response is 27.1%.

Regarding `c1ccc(C2CO2)cc1` (configuration not stated), the Potency result in assay [1], in [2], in [4], in assay [5], in assay [20] and in [16] was “inactive” in each case. For the same molecule, the Potency entry in assay [17] and in [8] was “inactive” each time. For the same molecule, the molecule was classed as inactive in assay [3], in assay [7], in [12], in [14] and in assay [15]. Besides, the activation in assay [6] is 9.49% (inactive); in assay [19] it was 0.299% (inactive). In addition, in [13], the max response is -22%.

With `Clc1ccccc1`, the Potency result in [1], in assay [2], in assay [5], in assay [20], in assay [10] and in assay [11] was “inactive” each time. In addition, the Potency entry in assay [16], in [17] and in assay [9] was “inactive” in each case. The call in [3], in assay [7], in assay [12], in assay [14] and in [15] was inactive. Also, the activation in assay [6] is -4.89% (inactive); in assay [19], -0.0364% (inactive). Also, in assay [13], the max response is -34.6%.

Regarding `Clc1ccc(C(Cl)(Cl)Cl)cc1Cl`, the Potency result in [1], in [2], in assay [4], in assay [5], in assay [10] and in assay [11] was “inactive” each time. In addition, the Potency result in assay [16] and in assay [9] was “inactive” throughout. The outcome in assay [3], in [7] and in assay [12] was inactive. Further, in assay [17], the Potency was 11.2 µM (active). Besides, in assay [18], the activation is -1.35% (inactive).

Turning to `Clc1ccc(Cl)c(Cl)c1`, the Potency result in assay [1], in assay [2], in [4], in [5], in assay [20] and in assay [16] was “inactive” in each case. For the same molecule, the Potency result in assay [17], in [8] and in [9] was “inactive” throughout. The molecule was classed as inactive in [12], in assay [14] and in [15]. In addition, the max response in assay [13] is -17.8% and 7%. The activation in assay [19] was 0.0505% (inactive) and 0.0105% (inactive).

Take `CCOC(=O)CC(SP(=O)(OC)OC)C(=O)OCC` (configuration not stated): the Potency entry in assay [1], in [2], in assay [4], in assay [5], in [20] and in assay [16] was “inactive” each time. For the same molecule, the Potency result in assay [9] was “inactive”. Besides, the molecule was called inactive in assay [3], in assay [7], in assay [12] and in [15]. Moreover, the activation was 2.95% (inactive) in assay [6]; -1.06% (inactive) and 1.21% (inactive) in [18]; 1.9% (inactive) and 4.95% (inactive) in [19]. Also, the Potency in [8] was 42.2 µM (active).

In the case of `CCCCOC(C)=O`, the Potency entry in assay [1], in [2], in assay [4], in assay [5], in assay [20] and in [10] was “inactive” throughout. The Potency entry in assay [11], in assay [16], in assay [8] and in assay [9] was “inactive” in each case. Also, the result in assay [3], in assay [12] and in [14] was inactive. In [13], the max response worked out at 21.2%. For the same molecule, the activation is -1.17% (inactive) in assay [18] and -0.098% (inactive) in assay [19].
